According to PubChem BioAssay AID743365 (National Center for Advancing Translational Sciences (NCATS), 2014):
Square brackets hold non-standard residues; d marks the D form. Peptide text beside a SMILES is read from it. Orn = NCCC[C@H](N)C(=O)O

assay: qHTS profiling of inhibitors of Plasmodium falciparum (DD2) proliferation (acoustic dispense); details: P. falciparum Dd2 in erythrocytes, SYBR Green DNA, 72 h; at 49.8 µM (top of the series) unless noted
Description: Plasmodium falciparum is a virulent malarial parasite that kills 1-2 million people worldwide each year. Transmitted by mosquitoes, the sporozoite form of the parasite enters the blood stream to infect hepatocytes, where they become merozoites that infect red blood cells (erythrocytes). Within erythrocytes, merozoites begin a […] cycle of growth and division, after which the parasite is released to infect new red blood cells. Gametocytes, which form within erythrocytes as well, circulate in the bloodstream and are ingested by the mosquito, thereby completing the life cycle. To profile malarial isolates for differential chemical responses and to identify inhibitors of malarial growth, an assay that measures P. falciparum growth and replication within erythrocytes was employed. This assay uses a DNA binding fluorescent dye (SYBR Green) to detect parasite DNA following cell lysis. Because mature erythrocytes lack DNA, only Plasmodium-derived DNA is detected.
The SYBR Green viability assay was adapted from a method described previously (Plouffe et al., 2008). For screening 3 ul culture medium was dispensed into 1536 well black clear bottom plates (Aurora Biotechnologies) using a Multidrop Combi (Thermo Fisher Scientific Inc.), 23 nL of compounds in DMSO were added by an acoustic dispenser (EDC Biosystems), and 5 ul of erythrocytes infected with P. falciparum (0.3% parasitemia, 2.5% hematocrit final concentration) were added. The plates were incubated at 37 C in a humidified incubator in 5% CO2 for 72 h, and 2 ul lysis buffer (20 mM Tris HCl, 10 mM EDTA, 0.16% saponin, 1.6% triton X, 10X SYBR Green I supplied as 10,000X […] by Invitrogen) was added to each well. The plates were mixed for 25 sec with gentle shaking and incubated overnight at room temperature in the dark. The following morning, fluorescence intensity at 485(14) nm excitation and 535(25) nm emission wavelengths was measured on an EnVision (Perkin Elmer) plate reader. Plate reads were normalized relative to the control inhibitor (0.29 uM artemisinin) and vehicle (DMSO) wells present on each plate and then corrected by an algorithm using vehicle-only control plates at the beginning and end of the compound plate stack.

With `CC[C@@]1([C@@H]2O[C@@H]([C@H]3O[C@@](O)(CO)[C@H](C)C[C@H]3C)C[C@H]2C)CC[C@H]([C@]2(C)CC[C@]3(C[C@H](O)[C@@H](C)[C@@H]([C@@H](C)[C@@H](OC)[C@H](C)C(=O)O)O3)O2)O1` as the compound, how does the parasite growth, lower = inhibition read?
The parasite growth, lower = inhibition was -0.231% [at 23.2 µM].

For `COc1ccc(-c2ccc3ncc4c(c3c2)n(-c2ccc(N3CCNCC3)c(C(F)(F)F)c2)c(=O)n4C)cn1`, which parasite growth, lower = inhibition is on record?
Its parasite growth, lower = inhibition is 2.81%.

With `CC(Sc1nc2ccccc2[nH]1)C(=O)NN=Cc1cc(Br)ccc1O` (stereo not given) as the compound, how does the parasite growth, lower = inhibition read?
The parasite growth, lower = inhibition was 99.5% [at 4.15 µM].

With `COc1ncc(-c2ccc3nccc(-c4ccnnc4)c3c2)cc1NS(=O)(=O)c1ccc(F)cc1F` as the compound, how does the parasite growth, lower = inhibition read?
Its parasite growth, lower = inhibition is -0.286%.

For `CO[C@@H]1C(N(C)C(=O)c2ccccc2)C[C@H]2O[C@]1(C)n1c3ccccc3c3c4c(c5c6ccccc6n2c5c31)C(=O)NC4=O` (stereo not given in full), which parasite growth, lower = inhibition is on record?
Its parasite growth, lower = inhibition is 10.1%.

For `CN(C)c1ccc2nc3ccc(=[N+](C)C)cc-3sc2c1`, which parasite growth, lower = inhibition is on record?
The parasite growth, lower = inhibition was 11.8%.

With `CC[C@H]1OC(=O)[C@H](C)[C@@H](O[C@H]2C[C@@](C)(OC)[C@@H](O)[C@H](C)O2)[C@H](C)[C@@H](O[C@@H]2O[C@H](C)C[C@H](N(C)C)[C@@H]2O)[C@](C)(O)C[C@@H](C)CN(C)[C@H](C)[C@@H](O)[C@]1(C)O` as the compound, how does the parasite growth, lower = inhibition read?
The parasite growth, lower = inhibition was 9.84%.

For `COc1cc([C@@H]2c3cc4c(cc3[C@@H](O[C@@H]3O[C@@H]5CO[C@@H](c6cccs6)O[C@@H]5[C@H](O)[C@@H]3O)[C@H]3COC(=O)[C@H]23)OCO4)cc(OC)c1O`, which parasite growth, lower = inhibition is on record?
The parasite growth, lower = inhibition was -0.345%.

Which parasite growth, lower = inhibition does the source give for `Cc1cn[nH]c1` here?
Its parasite growth, lower = inhibition is 23.6%.

Which parasite growth, lower = inhibition does the source give for `C[C@H]1c2cccc(O)c2C(O)=C2C(=O)[C@]3(O)C(O)=C(C(N)=O)C(=O)[C@@H](N(C)C)[C@@H]3[C@@H](O)[C@@H]21` here?
Its parasite growth, lower = inhibition is 1.85%.

For `COc1ccc2cc3[n+](cc2c1OC)CCc1cc2c(cc1-3)OCO2`, which parasite growth, lower = inhibition is on record?
Its parasite growth, lower = inhibition is -0.889%.

For `C=C[C@@H]1CN2CCC1C[C@@H]2C(O)c1ccnc2ccc(OC)cc12` (stereo not given in full), which parasite growth, lower = inhibition is on record?
The parasite growth, lower = inhibition was 1.83%.

With `O=C1c2ccccc2-[n+]2ccc3c([nH]c4ccccc43)c21` as the compound, how does the parasite growth, lower = inhibition read?
Its parasite growth, lower = inhibition is 2.4%.

For `CC(=NNC(=S)N1CCC1)c1ccccn1`, which parasite growth, lower = inhibition is on record?
Its parasite growth, lower = inhibition is -0.523%.

For `c1cncc(CN2CCC(n3ncc4c(N5CCOCC5)nc(-c5ccc6[nH]ccc6c5)nc43)CC2)c1`, which parasite growth, lower = inhibition is on record?
The parasite growth, lower = inhibition was 0.462%.

With `CSc1cccc(Nc2ncc3cc(-c4c(Cl)cccc4Cl)c(=O)n(C)c3n2)c1` as the compound, how does the parasite growth, lower = inhibition read?
Its parasite growth, lower = inhibition is 3.85%.

For `CN[C@@H](C)C(=O)N[C@H]1CCCC[C@H]2CC[C@@H](C(=O)N[C@@H](c3ccccc3)c3cn(CCCCc4ccc(CCCCn5cc([C@@H](NC(=O)[C@@H]6CC[C@@H]7CCCC[C@H](NC(=O)[C@H](C)NC)C(=O)N76)c6ccccc6)nn5)cc4)nn3)N2C1=O`, which parasite growth, lower = inhibition is on record?
The parasite growth, lower = inhibition was 0.728%.

For `CCN(CC)CCNC(=O)c1c(C)[nH]c(C=C2C(=O)Nc3ccc(F)cc32)c1C`, which parasite growth, lower = inhibition is on record?
Its parasite growth, lower = inhibition is -0.534% [at 100 µM].

For `CC1(C)N=C(N)N=C(N)N1c1ccc(Cl)cc1`, which parasite growth, lower = inhibition is on record?
Its parasite growth, lower = inhibition is 3.98%.

For `CCCCCCCCCCOc1cc2c(=O)c(C(=O)OCC)c[nH]c2cc1OCC`, which parasite growth, lower = inhibition is on record?
Its parasite growth, lower = inhibition is 1.27%.

With `NC(=NCCCCCCN=C(N)N=C(N)Nc1ccc(Cl)cc1)N=C(N)Nc1ccc(Cl)cc1` as the compound, how does the parasite growth, lower = inhibition read?
The parasite growth, lower = inhibition was 3.29%.

For `CO[C@H]1O[C@@H]2O[C@@]3(C)CC[C@@H]4[C@@H](C)CC[C@@H]([C@H]1C)[C@@]24OO3`, which parasite growth, lower = inhibition is on record?
Its parasite growth, lower = inhibition is -0.475%.

For `C=CCNC1=C2C[C@@H](C)C[C@H](OC)[C@@H](O)[C@@H](C)C=C(C)[C@H](OC(N)=O)[C@@H](OC)C=CC=C(C)C(=O)NC(=CC1=O)C2=O`, which parasite growth, lower = inhibition is on record?
Its parasite growth, lower = inhibition is 0.49%.

Which parasite growth, lower = inhibition does the source give for `CCCCCCOC(=O)C1(O)CC2OC1(C)n1c3ccccc3c3c4c(c5c6ccccc6n2c5c31)C(=O)NC4` (stereo not given) here?
The parasite growth, lower = inhibition was 89.2% [at 1.88 µM].

With `COc1ccc(-c2cc3c(C)nc(N)nc3n(C3CCC(OCCO)CC3)c2=O)cn1` (stereo not given) as the compound, how does the parasite growth, lower = inhibition read?
Its parasite growth, lower = inhibition is -0.346%.

With `Cn1cc(C2=C(c3c4n(c5ccccc35)CCC(CN)C4)C(=O)NC2=O)c2ccccc21` (stereo not given) as the compound, how does the parasite growth, lower = inhibition read?
Its parasite growth, lower = inhibition is 2.27%.

Which parasite growth, lower = inhibition does the source give for `CC(C)C[C@H](NC(=O)[C@H](CCc1ccccc1)NC(=O)CN1CCOCC1)C(=O)N[C@@H](Cc1ccccc1)C(=O)N[C@@H](CC(C)C)C(=O)[C@@]1(C)CO1` here?
Its parasite growth, lower = inhibition is 0.838%.

For `Cc1cn(-c2cc(NC(=O)c3ccc(C)c(Nc4nccc(-c5cccnc5)n4)c3)cc(C(F)(F)F)c2)cn1`, which parasite growth, lower = inhibition is on record?
The parasite growth, lower = inhibition was 7.6%.

For `C1CCC(C(CC2CCCCN2)C2CCCCC2)CC1` (stereo not given), which parasite growth, lower = inhibition is on record?
The parasite growth, lower = inhibition was 0.0319%.

For `Clc1ccc2c(N3CCN(CCCN4CCN(c5ccnc6cc(Cl)ccc56)CC4)CC3)ccnc2c1`, which parasite growth, lower = inhibition is on record?
The parasite growth, lower = inhibition was -0.434% [at 23.2 µM].

For `COc1cc(NCc2ccc3nc(N)nc(N)c3c2C)cc(OC)c1OC`, which parasite growth, lower = inhibition is on record?
The parasite growth, lower = inhibition was -1.45%.

For `C[C@@H]1CCC2[C@@H](C)[C@@H](O)O[C@@H]3O[C@@]4(C)CC[C@@H]1[C@@]23OO4` (stereo not given in full), which parasite growth, lower = inhibition is on record?
Its parasite growth, lower = inhibition is -0.395%.

For `Nc1cccc(-c2csc(NC(=O)CCCCCCC(=O)NO)n2)c1`, which parasite growth, lower = inhibition is on record?
The parasite growth, lower = inhibition was -0.461%.

For `Cc1nc2cnc3ccc(C#Cc4cccnc4)cc3c2n1-c1ccc(C(C)(C)C#N)cc1`, which parasite growth, lower = inhibition is on record?
The parasite growth, lower = inhibition was 0.532%.

Which parasite growth, lower = inhibition does the source give for `CCc1cc(Nc2nccc(-c3c(-c4ccc(OC)c(C(=O)Nc5c(F)cccc5F)c4)nc4ccccn34)n2)c(OC)cc1N1CCC(N2CCN(S(C)(=O)=O)CC2)CC1` here?
Its parasite growth, lower = inhibition is -0.192%.

With `CC(C)N=C(N)N=C(N)Nc1ccc(Cl)cc1` as the compound, how does the parasite growth, lower = inhibition read?
The parasite growth, lower = inhibition was -0.338%.

With `COC(=O)c1ccc2c(C(=Nc3ccc(N(C)C(=O)CN4CCN(C)CC4)cc3)c3ccccc3)c(O)[nH]c2c1` as the compound, how does the parasite growth, lower = inhibition read?
Its parasite growth, lower = inhibition is 14.8%.

Which parasite growth, lower = inhibition does the source give for `CC(C)Oc1cc(Nc2nc(N[C@@H](C)c3ccc(F)cn3)ncc2Cl)[nH]n1` here?
Its parasite growth, lower = inhibition is 3.28%.

For `CCC(C=C[C@@H]1OC(=O)C=C[C@H]1C)=C[C@H](C)CC=CC(C)=C[C@@H](C)C(=O)[C@@H](C)[C@H](O)[C@@H](C)CC(C)=CC(=O)O`, which parasite growth, lower = inhibition is on record?
Its parasite growth, lower = inhibition is 97.6% [at 1.88 µM].

With `CC(C)C[C@@H]1NC(=O)[C@H](CCCN)NC(=O)[C@H](C(C)C)NC(=O)[C@@H]2CCCN2C(=O)[C@@H](Cc2ccccc2)NC(=O)[C@H](CC(C)C)NC(=O)[C@H](CCCN)NC(=O)[C@H](C(C)C)NC(=O)[C@@H]2CCCN2C(=O)[C@@H](Cc2ccccc2)NC1=O` (cyclo(V[Orn]L[dF]PV[Orn]L[dF]P)) as the compound, how does the parasite growth, lower = inhibition read?
The parasite growth, lower = inhibition was 0.52%.
